Test results as given in ChEMBL document CHEMBL4513216, “Probing the Open Global Health Chemical Diversity Library for Multistage-Active Starting Points for Next-Generation Antimalarials” (ACS Infect Dis, 2020).
The whole screen tested about 69,000 compounds, of which about 8,600 (12%) showed an effect of 50% or more. What follows is part of a selection rich in strong results, with near analogues and random picks from the rest.

test system: Plasmodium berghei; test: Screen against P. berghei liver stage (PbLuc), transformed with Luciferase, at 10uM; type: functional, HepG2; settings: tested at 10 uM

SMILES | INHIBITION [%]
Cc1nnc(NCCC(=O)N(C)Cc2ccccc2)c(C#N)c1C | -5.65
CC(=O)N1CCCN(C(=O)NCC2(c3cccs3)CCCC2)CC1 | 23.9
O=C(O)c1cccnc1CN1CCCCC1CCc1ccccn1 (configuration not stated) | 37.6
Cn1ccnc1C(=O)N[C@@H]1CN(Cc2ccoc2)[C@@H]2CCCO[C@@H]21 | 29.4
c1cnc(NCC2Cn3nnc(-c4ccoc4)c3CO2)nc1 (configuration not stated) | 25.2
CCn1cnnc1CNC(=O)NCC(C(C)C)N1CCC(C)CC1 (configuration not stated) | 37.1
CC(NC(=O)NCCCO)c1ccc2c(c1)OCCO2 (configuration not stated) | 52.1
CCC[C@H]1CN(S(=O)(=O)N(C)Cc2ccccc2)C[C@@H]1N | 77.5
Cc1cn2c(n1)C(CNCc1cccc3c1OCO3)CCC2 (configuration not stated) | 62
CC(C)CC(=O)N1CCN(c2cc(N(C)C)cnn2)CC1 | 22.2
COCc1ncc(CN2CCC(Oc3ccc(OC)cc3)CC2)cn1 | 56
O=C1CCc2cc(S(=O)(=O)NC(=O)c3ccc4c(c3)CCO4)ccc2N1 | 44.7
CCn1cnnc1CNC(=O)c1ccc(Cl)cc1F | 36.2
O=C([C@H]1CCCO1)N1CCc2ncnc(NC3CC3)c2CC1 | 48.5
COc1cc(CNC2CCc3nc(C)nn3C2)cc2c1OCO2 (configuration not stated) | -43.6
CS(=O)(=O)N1CCC2(CC1)c1ccccc1[C@@H](N1CCSCC1)[C@@H]2O | 24.4
COCC(=O)N1CCC2(CC1)CN(c1ncccn1)CCO2 | 57.9
Cc1nnc(CN2CCN(C(C)c3nc(C4CC4)no3)CC2)o1 (configuration not stated) | -33.7
O=C(Cn1nc2c(cc1=O)CCCC2)NC(C(=O)O)c1ccccc1 (configuration not stated) | 69.8

SMILES | INHIBITION [%]
Cc1nccn1-c1cc(CNC(=O)CC2CCCO2)ccn1 (configuration not stated) | 30.6
Cc1nc(N)sc1C(=O)N1CCC(C(O)Cc2ccccc2)CC1 (configuration not stated) | 46.7
O=C(c1cccc(C2CCNC2)c1)N1CCC(c2ccncc2)CC1 (configuration not stated) | -19.1
CN1CCCC1c1ccnc(-c2ccccn2)n1 (configuration not stated) | -5.8
COc1cccc(CNC(C)c2ccc(-n3ccnc3)cc2)c1O (configuration not stated) | 43.4
Cc1nn(-c2ccccc2Cl)c(C)c1CCC(=O)O | 15.4
CN(C)[C@@H]1CN(Cc2ccoc2)C[C@@H]2CCCO[C@@H]21 | 25.6
Cc1cc(C(=O)CN2CCN(c3ncccn3)CC2)c(C)n1C(C)C | 26.4
CC(C)n1cnc2ccc(NC(=O)CCCn3cccn3)cc2c1=O | -5.38
CCN(CC)c1ccc(NS(=O)(=O)c2cnn(C)c2)cn1 | 0.139
CNC(=O)C1CN(c2ccnc(C)n2)CCN(C2CCOCC2)C1 (configuration not stated) | 23
CCC(Nc1nc(C(C)C)nc2c1cnn2C)c1ccncc1 (configuration not stated) | 48
CC(C)N1CCCC1c1cc(C(F)(F)F)[nH]n1 (configuration not stated) | -7.7
Cc1cc(C(F)(F)F)nc(CCNc2nc(C)nc3c2cnn3C)n1 | 15.3
CC(C)n1c2ccccc2c2c1cc(C(=O)NC1CC1)n2C(=O)N(C)C | 60.2
O=C1CC(c2ccncc2)C2(CCN(C(=O)c3cccc(F)c3)CC2)N1 (configuration not stated) | 11.3
Cn1cc(C2CCCN2C(=O)CCn2c(=O)oc3ccccc32)cn1 (configuration not stated) | -13.7
O=S(=O)(c1cccnc1)N1C[C@@H]2COC[C@]2(CN2CCOCC2)C1 | 55.5
COc1cccc2ccc(CN3CCN(c4ncccn4)CC3)nc12 | 39.8

SMILES | INHIBITION [%]
CNC(=O)[C@@H]1C[C@@H](N)CN1C(=O)CCSCc1ccc(F)cc1 | 9.63
Cn1cnc(S(=O)(=O)NCCCN2CCCC2)c1Cl | -9.76
C[C@H](c1ccc(F)cc1)n1c(C2CCN(C)CC2)n[nH]c1=O | 76.8
Cc1cc(C(=O)N2CCC(c3nnc(Cn4ccnc4)n3C)CC2)cs1 | -40.5
CC(NCc1cc2cc(F)ccc2o1)c1nnc2n1CCCC2 (configuration not stated) | 35
NC(=O)NC(=O)CCn1ccc(-c2ccc(F)cc2)n1 | 16.2
O=C1COC2(COCCN(Cc3ccsc3)C2)CN1c1ccc(F)cc1 (configuration not stated) | 13.1
CNCc1ccc([C@@H]2CN(C(C)=O)C[C@H]2C(N)=O)cc1 | -2.46
COCC(=O)N1C[C@H]2CCCC(OCc3cccnc3)[C@H]2C1 (some centres not stated) | -3.52
O=C(CCOc1ccccc1Cl)N1CCN(c2cnccn2)CC1 | -33.7
COc1ccc(CN2CCO[C@H]3CN(C4CCCC4)CC[C@H]3C2=O)cc1 | 27.7
Cc1cc(C)n(CCCn2cncc2-c2ccc3c(c2)CC(C)N3C)n1 (configuration not stated) | 42.6
Cc1ccc(C(=O)N2CCCC(Cn3cc(C(C)(C)N)nn3)C2)s1 (configuration not stated) | 64
COc1cc(N2CCC3(CCN(Cc4nccs4)CC3)C2)ncn1 | 91.9
OC(CNCCn1cccn1)c1cccc(Br)c1 (configuration not stated) | 11.2
Cc1nn(Cn2ccc(C(=O)N3CCCCCC3)n2)c(C)c1Cl | 26.9
Cc1cc(CN2CCN(Cc3cnc4c(c3)c(C)nn4C)CC2)on1 | 11.5
Cc1cccn2cc(CN3CCCC(c4noc(C5CC5)n4)C3)nc12 (configuration not stated) | -48.6
CC(Cn1ccnc1)NC(=O)NCc1cccnc1OC1CCCC1 (configuration not stated) | 17.4
